In PubChem BioAssay (NCI) one finds growth data, which are given here for eight compounds.

Structures are written as SMILES. About 83,000 compounds went through this panel and 20% of them were active in at least one assay; those are over-represented in the sample as a whole.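 48-hour exposure, single concentration, 96-well plates; percent growth endpoint where 0 means no net growth. Active: below 10.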 Unmarked numbers belong to inactive results. Calls of active or inactive are those of the source.

Holding throughout (assay): NCI-60 one-dose screen, 48 h (100 = growth as untreated, 0 = no growth, -100 = all killed)
What all share (settings): 10 µM unless noted

In assay [1] the test system is DU-145 prostate.
The test system of assay [2] is K-562 leukemia.
Assay [3] deals with MALME-3M melanoma.
In assay [4] the test system is MDA-MB-231 breast.
Assay [5] relates to RXF 393 renal.
The subject of assay [6] is SF-268 CNS.
In assay [7] the test system is SF-295 CNS.
In assay [8] the test system is SF-539 CNS.
The test system of assay [9] is UACC-257 melanoma.
Assay [10] relates to M14 melanoma.
Assay [11] has as its system HCT-15 colon.
In assay [12] the test system is HT29 colon.
Assay [13] has as its system SNB-75 CNS.
In assay [14] the test system is SNB-19 CNS.
For assay [15], the system named is U251 CNS.
Assay [16] relates to PC-3 prostate.
Assay [17] relates to SK-MEL-5 melanoma.
Assay [18] has as its system UACC-62 melanoma.
The test system of assay [19] is SK-MEL-28 melanoma.

As for `CCOC(=O)COc1c(OC)c(OC)cc2oc(-c3cccc(C(=O)Nc4ccc(Cl)cc4)c3)cc(=O)c12`, the growth in assay [1] is 64%; in assay [2] it was 23.2%; in [3], 52%; in assay [4] it was 50.7%; in assay [5], 75.6%; in assay [6], 56.1%. The growth in assay [7] is 38.2%; in assay [8] it was 59.8%; in assay [9] it was 77.2%; in assay [10], 33.9%; in assay [11], 21.5%; in assay [12] it was 22.9%. The growth was 34.6% in assay [13]; 62.3% in [14]; 39.9% in [15]; 41.1% in assay [16]; 22.3% in [17]; 55.1% in assay [18]. Further, the growth in assay [19] was 68.6%.

Regarding `OCNc1ccc(-n2cnc3cc(-c4ccc(O)cc4)ccc32)cc1C(F)(F)F`, the growth in [1] was 28.6%; in assay [2], 17.2%; in assay [3], 26.6%; in assay [4] it was 38.6%; in assay [5], 47.5%; in assay [6], 24.7%. Moreover, the growth in assay [7] was 4.48% (active); in [8], 23.5%; in assay [9], 58.4%; in assay [10], 11.9%; in assay [11], 15.5%; in [12], 21.2%. Besides, the growth is 17.6% in assay [13]; 35.2% in [14]; 16.8% in assay [15]; 45.6% in assay [16]; 3.27% (active) in assay [17]; 33.5% in assay [18]. Besides, the growth in assay [19] was 27.5%.

As for `COCOc1cc2c(=O)c(C)c(C(=O)N[C@@H](Cc3ccccc3)C(O)C(=O)NCc3ccccc3)oc2cc1OC` (some centres not stated), the growth in assay [1] is 57.3%; in assay [2] it was 40.6%; in assay [3], -27.7% (active); in assay [4] it was 25.6%; in assay [5], -17.2% (active); in assay [6] it was 1.19% (active). The growth is 83.5% in assay [7]; -79.7% (active) in assay [8]; 30.2% in assay [9]; 65.2% in [10]; 84.3% in assay [11]; 43.3% in assay [12]. Besides, the growth in [13] is 3.85% (active); in [14], 15.7%; in assay [15] it was -36.6% (active); in [16], 73.4%; in assay [17], 10.6%; in assay [18] it was -14.8% (active). In [19], the growth is 38.9%.

In the case of `NS(=O)(=O)c1ccc(N=Nc2c(O)n(CC(=O)Nc3ccccc3)c3ccccc23)cc1`, the growth in [1] was 21.2%; in assay [2] it was 14.7%; in assay [3], 20.7%; in [4] it was -9.74% (active); in [5], 48.9%; in assay [6], 75.3%. Further, the growth in assay [7] is 13.3%; in [8] it was -27.2% (active); in [9] it was 61.5%; in assay [10], 11.2%; in assay [11] it was 16%; in [12], 2.37% (active). Moreover, the growth in [13] was 42.2%; in [14] it was 20.2%; in assay [15], -15.1% (active); in assay [16], 20.8%; in [17], 24.6%; in assay [18] it was 22.1%. The growth in [19] is -2.1% (active).

In the case of `COc1cc2c(c(OC)c1OC)C(=O)CC(c1cccc(NC(=O)c3cccc([N+](=O)[O-])c3)c1)O2` (configuration not stated), the growth in assay [1] was 26.9%; in assay [2], 25.7%; in [3], 33.5%; in [4], 24.2%; in assay [5] it was 43.6%; in assay [6] it was 38.4%. Besides, the growth is 44.6% in assay [7]; 48.7% in [8]; 44.1% in assay [9]; 37.2% in [10]; 16.9% in [11]; 34.7% in [12]. Besides, the growth in assay [13] was 38.1%; in assay [14], 52.6%; in assay [15], 49.1%; in [16] it was 18.6%; in [17] it was -6.2% (active); in assay [18], 13.4%. Moreover, in assay [19], the growth is 41.7%.

Take `O=C(COc1ccc(NC(=O)Nc2ccccc2)cc1)N=Nc1c(O)[nH]c2ccc([N+](=O)[O-])cc12`: the growth in [1] is 33.9%; in assay [2] it was 10.5%; in assay [3], -62.7% (active); in assay [4], -42.3% (active); in assay [5] it was 33.5%; in [6], 46.7%. For the same compound, the growth was 70.3% in assay [7]; -70.5% (active) in assay [8]; 27.3% in [9]; 8.59% (active) in assay [10]; 103% in assay [11]; 6.92% (active) in assay [12]. The growth was 7.51% (active) in assay [13]; 0.584% (active) in assay [14]; -72.8% (active) in assay [15]; 2.22% (active) in [16]; 28.4% in assay [17]; 16% in assay [18]. Moreover, the growth in [19] was -43.9% (active).

For the compound `NS(=O)(=O)c1ccc(NNC(=O)CCC(=O)c2ccccc2)cc1`, the growth in assay [1] is 114%; in assay [2], 71.6%; in assay [3] it was 107%; in assay [4], 99.3%; in assay [5], 119%; in [6] it was 95.8%. In addition, the growth in [7] was 99.4%; in assay [8] it was 103%; in [9], 103%; in [10] it was 104%; in assay [11], 104%; in [12], 104%. Moreover, the growth in assay [13] was 91.9%; in assay [14], 98.3%; in [15] it was 101%; in assay [16], 97.6%; in [17], 99.1%; in assay [18], 99.9%. Further, in assay [19], the growth is 112%.

Regarding `COc1ccc(NC(=O)[C@H](CO)NC(=O)OC(C)(C)C)cc1C(=O)Nc1cccc(C2CC(=O)c3c(cc(OC)c(OC)c3OC)O2)c1` (some centres not stated), the growth in assay [1] was 58.4%; in assay [2], 28.4%; in [3], 61.4%; in assay [4] it was 41.9%; in assay [5], 53%; in assay [6], 65.1%. Besides, the growth in assay [7] is 69.1%; in assay [8], 79.1%; in assay [9], 75.3%; in assay [10] it was 66%; in [11], 33%; in assay [12] it was 49.4%. Besides, the growth in [13] was 51.4%; in assay [14], 69.2%; in assay [15], 61.9%; in assay [16] it was 49.8%; in [17], 27.9%; in [18], 49.1%. In assay [19], the growth is 71.4%.
